Experiment [1] deals with 3',5'-cyclic-AMP phosphodiesterase 4B (Homo sapiens) (UniProt Q07343). In words: qHTS Assay for Inhibitors of PDE-IV (AID 607; active = well fitted activation curve with a large enough effect in the main read-out, with a control signal flat, not every such curve was filed as active; note: % of control where 0% means no effect). To be noted: HEK293 ACTOne CNG channel cells, membrane potential fluorescence; series mostly up to 22.9 µM. The essentials:
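HEK293 ACTOne cells with CNG channel (1000/well), endogenous PDE4; membrane potential dye, compounds up to 22.9 uM final. Fluorescence Ex 535/Em 590; RO 20-1724 (100 uM final) as reference.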
On the technique in general: In qHTS, concentration-response curves come from the screen itself.

The target in experiment [2] is Cytochrome P450 2D6 (Homo sapiens) (UniProt P10635). In words: qHTS Assay for Inhibitors and Substrates of Cytochrome P450 2D6 (AID 891). Note: nearly all actives have a fitted effect of over 60% in size. To be noted: recombinant CYP2D6, luciferin-ME EGE luminescence; series mostly up to 57.1 µM. The essentials:
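Luminescent read-out of luciferin formed by 5 nM human CYP2D6 demethylating 30 uM Luciferin-ME EGE (Km level) over 60 min at room temperature after NADPH regeneration addition. Data normalized to full inhibition by 1.43 uM quinidine.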

Experiment [3] concerns the target ATP-dependent 6-phosphofructokinase (Trypanosoma brucei brucei) (UniProt O15648). Briefly: qHTS Assay to Find Inhibitors of T. brucei phosphofructokinase: hit validation (AID 492961). Note: % is set by controls: 0 for no effect and ±100 for the full control effect. The settings on record: T. brucei PFK, ADP-Glo luminescence; series mostly up to 51.4 µM. In a few lines: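 Luminescence from ADP-Glo reports ADP generated as T. brucei PFK (1.25 nM) phosphorylates 0.5 mM fructose-6-phosphate using 0.1 mM ATP. Reactions ran 45 min at room temperature, pH 8.0.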

The target of experiment [4] is Ubiquitin carboxyl-terminal hydrolase 1 (Homo sapiens) (UniProt O94782). In words: Inhibitors of USP1/UAF1: Pilot qHTS (AID 504865).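 Note: rhodamine fluorescence freed from ubiquitin-rhodamine substrate followed over time; top concentration of the series differs between compounds; % is set by controls: 0 for no effect and ±100 for the full control effect; nearly all actives have a fitted effect of over 35% in size.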 To be noted: purified USP1/UAF1, Ub-rhodamine cleavage fluorescence; series mostly up to 114 µM. In a few lines: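 In 50mM HEPES pH 7.8 containing 0.5mM EDTA, 1mM TCEP, 0.1 mg/ml BSA and 0.01% Tween-20, 1nM USP1/UAF1 is exposed to compound for 15 min, then Ub-Rho (150nM final) is added and fluorescence is read over time.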
Chain of Ubiquitin carboxyl-terminal hydrolase 1 (Homo sapiens) (O94782 whole entry, looked up): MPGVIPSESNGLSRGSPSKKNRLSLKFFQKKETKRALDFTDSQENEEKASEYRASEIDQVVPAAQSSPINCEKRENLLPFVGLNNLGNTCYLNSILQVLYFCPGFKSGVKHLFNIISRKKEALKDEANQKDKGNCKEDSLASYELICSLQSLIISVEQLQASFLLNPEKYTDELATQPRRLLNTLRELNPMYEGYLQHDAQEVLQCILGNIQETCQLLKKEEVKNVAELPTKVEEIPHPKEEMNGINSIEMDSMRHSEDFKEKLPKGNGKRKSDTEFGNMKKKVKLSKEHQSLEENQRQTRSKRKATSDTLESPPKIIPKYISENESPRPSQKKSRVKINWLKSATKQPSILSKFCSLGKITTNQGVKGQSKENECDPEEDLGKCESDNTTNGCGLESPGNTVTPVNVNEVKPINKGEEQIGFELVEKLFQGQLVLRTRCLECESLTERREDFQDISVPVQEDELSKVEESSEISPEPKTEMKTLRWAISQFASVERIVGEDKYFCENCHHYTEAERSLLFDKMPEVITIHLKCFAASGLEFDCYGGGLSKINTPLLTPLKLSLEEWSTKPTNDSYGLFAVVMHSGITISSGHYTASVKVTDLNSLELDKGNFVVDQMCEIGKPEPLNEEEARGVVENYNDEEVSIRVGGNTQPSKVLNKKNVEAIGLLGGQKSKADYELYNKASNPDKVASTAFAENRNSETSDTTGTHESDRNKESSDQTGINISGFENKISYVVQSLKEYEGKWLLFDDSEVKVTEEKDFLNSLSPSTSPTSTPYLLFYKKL

Experiment [5] can be described thus: S16 Schwann cell viability assay (CellTiter-Glo assay) (AID 624031).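 Note: native untransfected S16 rat Schwann cells; cellular ATP luminescence as a viability measure; plate controls were DMSO-treated cells for no effect and cell-free wells for full effect; nearly all actives have a fitted effect of over 70% in size.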 The settings on record: S16 rat Schwann cells viability, 24 h; series mostly up to 57.5 µM. The essentials:
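Cells were seeded at 500-750 per well in phenol red-free DMEM with 10% FBS and left overnight. Compounds or DMSO were pinned in, incubation ran 24 h at 37 °C/5% CO2, then CellTiter-Glo reagent was added and luminescence measured.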
Background: Cellular ATP, detected with luciferase, serves as a proxy for viable cell number.

Experiment [6] is described as follows: S16 Schwann cell PMP22 intronic element firefly luciferase assay (AID 624032).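 Note: plate controls were DMSO for no effect and PTC124 positive control mean for full effect; nearly all actives have a fitted effect of over 30% in size.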 To be noted: S16 rat Schwann cells, PMP22 element FLuc, 24 h; series mostly up to 57.5 µM. In a few lines:
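Rat S16 Schwann cells stably carrying firefly luciferase driven by a PMP22 intronic element, in 10% FBS, treated 24 h at 37 C. ONE-Glo luminescence normalized to PTC124 control and DMSO (0%); curves classed by r2, magnitude and activity.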

Experiment [7] in a line: qHTS profiling for inhibitors of Plasmodium falciparum proliferation (AID 504749).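 For activity, negative = inhibition: 0% = DMSO vehicle and full inhibition = artemisinin control.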 Note: nearly all actives have a fitted effect of over 60% in size. Note: potency is the fitted concentration of half-maximal effect. The settings on record: P. falciparum in erythrocytes, SYBR Green DNA, 72 h, at 12.8 µM (top of the series). In a few lines:
(§1)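 Each compound contacts P. falciparum-infected red blood cells for 72 h at 37 C; lysis buffer (Tris, EDTA, saponin, Triton X, SYBR Green I) is added and fluorescence measured next morning; values normalized to controls.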

For experiment [8], the system named is 7G8. Described as above. To be noted: P. falciparum in erythrocytes, SYBR Green DNA, 72 h; series mostly up to 28.7 µM. The essentials:
as §1

Experiment [9] concerns CP192. The experiment is described as above. To be noted: P. falciparum in erythrocytes, SYBR Green DNA, 72 h; series mostly up to 28.7 µM. The essentials: as §1
In experiment [10] the test system is CP201. The description is as above. The settings on record: P. falciparum in erythrocytes, SYBR Green DNA, 72 h; series mostly up to 28.7 µM. In a few lines: as §1
In experiment [11] the test system is CP203. Described as above. The settings on record: P. falciparum in erythrocytes, SYBR Green DNA, 72 h; series mostly up to 28.7 µM. The essentials:
as §1

Experiment [12] has as its system CP266. Described as above. To be noted: P. falciparum in erythrocytes, SYBR Green DNA, 72 h; series mostly up to 28.7 µM. In a few lines:
as §1

Experiment [13] deals with CP315. The description is as above. To be noted: P. falciparum in erythrocytes, SYBR Green DNA, 72 h; series mostly up to 28.7 µM. The essentials: as §1
Experiment [14] concerns DIV14. Described as above. The settings on record: P. falciparum in erythrocytes, SYBR Green DNA, 72 h; series mostly up to 28.7 µM. The essentials: as §1
For experiment [15], the system named is FAB9. The description is as above. The settings on record: P. falciparum in erythrocytes, SYBR Green DNA, 72 h; series mostly up to 28.7 µM. The essentials: as §1
Experiment [16] relates to HB3. The description is as above. The settings on record: P. falciparum in erythrocytes, SYBR Green DNA, 72 h; series mostly up to 28.7 µM. In a few lines: as §1
Experiment [17] relates to PC15. The experiment is described as above. To be noted: P. falciparum in erythrocytes, SYBR Green DNA, 72 h; series mostly up to 28.7 µM. In a few lines: as §1
The subject of experiment [18] is PC26. The description is as above. The settings on record: P. falciparum in erythrocytes, SYBR Green DNA, 72 h; series mostly up to 28.7 µM. In a few lines:
as §1

The test system of experiment [19] is PC49. The description is as above. The settings on record: P. falciparum in erythrocytes, SYBR Green DNA, 72 h; series mostly up to 28.7 µM. The essentials:
as §1

Experiment [20] relates to W2. Described as above. The settings on record: P. falciparum in erythrocytes, SYBR Green DNA, 72 h; series mostly up to 28.7 µM. In a few lines:
as §1

Results filed as inconclusive are left out. Unmarked numbers belong to inactive results. Calls of active or inactive are those of the source. Unless noted, calls come from the whole dose curve; as a rule, active = well fitted curve in the direction sought with a large enough effect; inconclusive = small, poorly fitted or top-dose-only effect, or another doubt; inactive = no such curve, though single readings can be large; an effect the other way counts as inactive or inconclusive.

Chain of Cytochrome P450 2D6 (Homo sapiens) (P10635 whole entry, looked up): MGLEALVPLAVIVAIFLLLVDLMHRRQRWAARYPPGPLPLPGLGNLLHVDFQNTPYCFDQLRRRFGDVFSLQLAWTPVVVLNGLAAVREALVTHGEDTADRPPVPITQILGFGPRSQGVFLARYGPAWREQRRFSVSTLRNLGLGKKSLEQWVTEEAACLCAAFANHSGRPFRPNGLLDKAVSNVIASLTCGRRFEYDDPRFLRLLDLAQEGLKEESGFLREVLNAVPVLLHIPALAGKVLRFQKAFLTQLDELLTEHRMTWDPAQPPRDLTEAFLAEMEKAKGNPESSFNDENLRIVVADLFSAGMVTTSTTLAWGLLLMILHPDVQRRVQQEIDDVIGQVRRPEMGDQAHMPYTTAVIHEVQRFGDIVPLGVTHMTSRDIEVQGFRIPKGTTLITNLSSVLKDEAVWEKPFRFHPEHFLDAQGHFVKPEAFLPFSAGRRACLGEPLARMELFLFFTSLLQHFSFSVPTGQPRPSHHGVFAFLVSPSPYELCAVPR
Chain of 3',5'-cyclic-AMP phosphodiesterase 4B (Homo sapiens) (Q07343 whole entry, looked up): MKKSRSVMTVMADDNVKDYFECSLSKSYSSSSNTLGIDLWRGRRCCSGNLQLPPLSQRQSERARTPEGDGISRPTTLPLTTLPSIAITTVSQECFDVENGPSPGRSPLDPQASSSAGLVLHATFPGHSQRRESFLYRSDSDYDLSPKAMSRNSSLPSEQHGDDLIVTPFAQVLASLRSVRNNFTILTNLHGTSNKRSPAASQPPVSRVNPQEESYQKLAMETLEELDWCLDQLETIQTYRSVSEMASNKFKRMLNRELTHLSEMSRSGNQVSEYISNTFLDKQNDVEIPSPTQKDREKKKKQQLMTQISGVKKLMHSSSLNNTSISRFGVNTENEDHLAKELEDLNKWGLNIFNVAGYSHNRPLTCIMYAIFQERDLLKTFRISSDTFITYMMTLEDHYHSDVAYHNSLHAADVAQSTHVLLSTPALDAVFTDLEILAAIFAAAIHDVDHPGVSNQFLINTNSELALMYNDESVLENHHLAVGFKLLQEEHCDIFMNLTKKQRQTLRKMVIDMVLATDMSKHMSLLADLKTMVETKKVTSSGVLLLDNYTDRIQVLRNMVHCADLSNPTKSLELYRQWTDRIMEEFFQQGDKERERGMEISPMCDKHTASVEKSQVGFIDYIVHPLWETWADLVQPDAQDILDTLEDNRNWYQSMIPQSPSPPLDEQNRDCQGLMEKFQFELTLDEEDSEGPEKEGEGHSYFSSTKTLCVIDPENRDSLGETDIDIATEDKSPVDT
Chain of ATP-dependent 6-phosphofructokinase (Trypanosoma brucei brucei) (O15648 whole entry, looked up): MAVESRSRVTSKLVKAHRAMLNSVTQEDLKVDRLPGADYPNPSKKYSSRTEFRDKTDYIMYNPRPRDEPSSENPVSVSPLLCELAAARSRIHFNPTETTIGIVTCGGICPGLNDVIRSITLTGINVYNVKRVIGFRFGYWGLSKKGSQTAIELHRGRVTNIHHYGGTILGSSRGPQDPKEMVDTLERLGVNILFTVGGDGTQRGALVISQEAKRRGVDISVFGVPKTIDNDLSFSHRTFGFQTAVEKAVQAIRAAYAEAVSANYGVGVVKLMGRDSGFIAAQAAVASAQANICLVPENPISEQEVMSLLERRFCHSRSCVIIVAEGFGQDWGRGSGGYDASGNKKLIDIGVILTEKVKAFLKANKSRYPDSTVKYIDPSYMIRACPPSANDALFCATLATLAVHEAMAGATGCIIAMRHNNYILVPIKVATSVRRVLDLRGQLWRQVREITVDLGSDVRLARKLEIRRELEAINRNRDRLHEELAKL

Consider `COc1cc2c(c(OC)c1OC)-c1ccc(OC)c(=O)cc1[C@H](NC(C)=O)CC2`, for which the Potency entry in experiment [1] was “inactive”. In addition, in experiment [2], the Potency result is “inactive” and the outcome was inactive.

In the case of `C[C@H](O)[C@@H]1C(=O)N2C(C(=O)O)=C(SCCN=CN)C[C@@H]12`, the Potency entry in [1], in [3], in experiment [4], in [5], in experiment [6] and in experiment [8] was “inactive” throughout. Further, the Potency entry in experiment [9], in experiment [10], in experiment [11], in experiment [12], in [13] and in experiment [14] was “inactive” each time. Moreover, the Potency result in [15], in [16], in [17], in experiment [18], in experiment [19] and in experiment [20] was “inactive” each time. For the same compound, the activity, negative = inhibition was 7.64% in experiment [7] (parasite line A) and 5.5% in [7] (parasite line B).

On to `COc1cc([C@H]2c3cc4c(cc3[C@@H](O[C@H]3O[C@H]5CO[C@@H](C)O[C@H]5[C@@H](O)[C@@H]3O)[C@@H]3COC(=O)[C@H]23)OCO4)cc(OC)c1O`, for which the Potency entry in [3], in [5], in experiment [6], in experiment [9], in experiment [10] and in experiment [11] was “inactive” in each case. The Potency entry in experiment [12], in experiment [13], in experiment [14], in [15], in experiment [16] and in [17] was “inactive” throughout. The Potency result in experiment [18] and in experiment [19] was “inactive” each time. In addition, the Potency in experiment [8] was 15.8 µM (active); in experiment [20], 13.5 µM (active).

In the case of `COc1cc(/C=C\C(=O)N2CCC=CC2=O)cc(OC)c1OC`, in experiment [4], the Potency entry was “inactive”.

(Values after PubChem BioAssay (NCATS).)
